# PRC2 inh: EZH2/PRC2 methyltransferase inhibitors, primary screen, biochemical, DELFIA time-resolved fluorescence, single point. Histone-lysine N-methyltransferase EZH2 (Homo sapiens), Q15910. PRC2 H3K27 methylation, DELFIA TRF, 1 h. inhibition, % at 12.5 µM. 57,000 compounds, 0.35% hits;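 active means mean inhibition of replicates at least 50% and every single replicate also reaching 50%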;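 further: dimethyl H3K27 on biotinylated H3 21-44 peptide detected by antibody; plate controls were median neutral control wells for no effect and median positive control wells for full effect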
# Target sequence (Q15910 whole entry, looked up): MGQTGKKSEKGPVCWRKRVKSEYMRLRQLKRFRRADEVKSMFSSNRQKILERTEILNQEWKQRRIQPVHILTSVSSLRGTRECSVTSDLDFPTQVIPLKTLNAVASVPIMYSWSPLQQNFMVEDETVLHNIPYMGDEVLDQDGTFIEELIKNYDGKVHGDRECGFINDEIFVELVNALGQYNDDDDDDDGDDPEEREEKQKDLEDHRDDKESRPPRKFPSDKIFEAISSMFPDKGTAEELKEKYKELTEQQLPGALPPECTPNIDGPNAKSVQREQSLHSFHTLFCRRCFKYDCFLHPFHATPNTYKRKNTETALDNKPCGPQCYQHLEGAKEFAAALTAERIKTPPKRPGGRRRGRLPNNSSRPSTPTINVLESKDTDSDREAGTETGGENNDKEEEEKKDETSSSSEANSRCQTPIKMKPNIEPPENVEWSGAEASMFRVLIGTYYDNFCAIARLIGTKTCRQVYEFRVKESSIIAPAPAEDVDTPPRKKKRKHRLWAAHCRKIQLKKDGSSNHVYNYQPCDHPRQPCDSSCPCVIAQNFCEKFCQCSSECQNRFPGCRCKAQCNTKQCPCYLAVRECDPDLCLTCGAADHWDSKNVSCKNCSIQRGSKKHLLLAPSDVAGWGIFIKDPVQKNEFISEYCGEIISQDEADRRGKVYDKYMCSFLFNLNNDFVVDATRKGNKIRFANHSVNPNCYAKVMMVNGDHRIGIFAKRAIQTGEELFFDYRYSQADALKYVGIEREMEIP
# Active calls of the source: *. Shown is part of a subset that was picked to be rich in hits.
SMILES,PRC2 inh
O=C(CSc1nc2ccccc2c(=O)[nH]1)Nc1ccc(F)c(Cl)c1,31
O=c1c(OC2OCC(O)C(O)C2O)c(-c2ccc(O)c(O)c2)oc2cc(O)cc(O)c12 (stereo unspecified),99*
Oc1ccc([C@H]2Oc3cc(O)cc(O)c3C[C@H]2O)cc1,16
COc1ccccc1OC(C)C(=O)Nc1c(C)n(C)n(-c2ccccc2)c1=O (stereo unspecified),-16
CC(=O)Nc1cccc(-c2nnc(SCC(=O)Nc3cccc(Cl)c3)n2C)c1,-15
COc1cccc(S(=O)(=O)Nc2ccc(C(=O)Nc3ccc4c(c3)OCCO4)cc2)c1,1
COc1cc(O)c2c(=O)c(OC3OC(CO[C@@H]4O[C@@H](C)[C@H](O)[C@@H](O[C@@H]5O[C@@H](C)[C@H](O)[C@@H](O)[C@H]5O)[C@H]4O)C(O)C(O)C3O)c(-c3ccc(O)cc3)oc2c1 (stereo partly specified),8
CC(C)CC(=O)O[C@@H]1OC=C(CO[C@@H]2O[C@H](CO)[C@@H](O)[C@H](O)[C@H]2O)[C@H]2C[C@H](O)[C@@](C)(O)[C@@H]12,10
COc1ccc(-c2nnc(SCC(=O)NC(C)(C)C)n2-c2ccccc2)cc1,-9
C[C@@H]1CC[C@@]23CCC4(C)[C@@](C=CC5[C@@]6(C)CC[C@H](O)C(C)(C)C6CC[C@]54C)(OC2=O)C3[C@H]1C (stereo partly specified),3
Cc1ccccc1NC(=O)CSc1nc2cc3ccccc3cc2[nH]1,1
Cc1cc(Cl)ccc1OC(C)C(=O)Nc1ccc(C(=O)Nc2ccccc2C(=O)O)cc1 (stereo unspecified),60*
N#CC(C#N)=C(N)/C(C#N)=C/c1cc(O)c(O)c(O)c1,28
O=C(Nc1ccccc1C(=O)O)c1ccc(Br)c(S(=O)(=O)N2CCOCC2)c1,11
Cc1cccc(-c2nnc(SCC(=O)Nc3cc([N+](=O)[O-])ccc3C)o2)c1,-15
Cc1cc(O)c(C)c2c1Oc1c(C)c(O)cc(C)c1C(=O)O2,-31
COC(=O)[C@@H](O)[C@H]1[C@@]2(C)C[C@]3(O)C4[C@@H](O[C@]56CC(=O)O[C@@H](c7ccoc7)[C@@]5(C)CCC([C@]46O)[C@]13C)[C@H]2O (stereo partly specified),100*
O=C(CCCCCC(=O)NN=C1CCCC1)NO,-11
Cc1cc(C)c(C)c(Oc2coc3cc(OCC(=O)Nc4ccccc4F)ccc3c2=O)c1,-3
CC1(C)CC[C@]2(C(=O)O[C@@H]3O[C@H](CO)[C@@H](O)[C@H](O)[C@H]3O)CC[C@]3(C)C(=CCC4[C@@]5(C)C[C@@H](O)[C@H](O)C(C)(C)C5CC[C@]43C)C2[C@@H]1O (stereo partly specified),68*
Cc1cc(Cl)ccc1OC(C)C(=O)Nc1cccc(C(=O)O)c1 (stereo unspecified),-7
CC(O)CCCc1cc(O)cc(O[C@@H]2O[C@H](CO)[C@@H](O)[C@H](O)[C@H]2O)c1 (stereo partly specified),5
O=C(O)c1c(Sc2ccccc2)c2cc(Cl)ccc2n1Cc1ccc(Cl)cc1,64*
CO[C@H](CN(C)S(=O)(=O)c1ccc(C)cc1)[C@H](C)CN(Cc1ccccc1Cl)[C@@H](C)CO,42
Cc1cc(OCC(=O)Nc2cccc(NC(=O)c3cccc(Cl)c3)c2)ccc1Cl,3
SMILES,PRC2 inh
O=C1C[C@@H](c2ccc(O)c(O)c2)Oc2cc(O[C@@H]3O[C@H](CO)[C@@H](O)[C@H](O)[C@H]3O)cc(O)c21,5
O=C(CC1(O)C(=O)Nc2ccccc21)c1ccc(OCC(=O)N2CCOCC2)cc1 (stereo unspecified),6
C=CCNC(=O)[C@H]1[C@@H]2C(=O)O[C@@H](c3ccccc3)[C@@H](c3ccccc3)N2[C@@H](c2ccccc2OCCO)[C@]12C(=O)Nc1ccc(C#CC3(O)CCCCCC3)cc12,-27
C=CCNC(=O)[C@H]1[C@@H]2C(=O)O[C@@H](c3ccccc3)[C@@H](c3ccccc3)N2[C@@H](c2ccc(O)cc2)[C@]12C(=O)N(C(=O)OCCOC)c1ccccc12,-14
COC(=O)c1c(NC(=O)c2ccc(OC)c(OC)c2)sc2c1C(C(=O)OC)CC2 (stereo unspecified),10
COc1c(O)cc2c(=O)oc3c(OC)c(O[C@@H]4OC[C@@H](O)[C@H](O)[C@H]4O)cc4c(=O)oc1c2c34,80*
N#CC(OC1OC(COC2OCC(OC(=O)/C=C/c3ccc(OC4OC(CO)C(O)C(O)C4O)cc3)C(O)C2O)C(O)C(O)C1O)c1ccccc1 (stereo unspecified),90*
Cc1ccc(N(CC(=O)Nc2ccc(F)cc2)S(C)(=O)=O)cc1,-5
Cc1ccc(/C=N/NC(=O)CCCCCC(=O)NO)o1,13
O=C(CCCCC(=O)N/N=C/c1ccc(Br)cc1)NO,-6
CC(C)(C)c1ccc(C(=O)Nc2ccc(NC(=O)COc3ccc([N+](=O)[O-])cc3)cc2)cc1,2
COc1c(C)c2c(c(O)c1C/C=C(/C)CCC(=O)O)C(=O)OC2,-3
CC(C)c1ccc(NC(=O)CSc2nnc(-c3ccccc3O)n2C)cc1,-15
O=C(O)CCCCCCC(=O)Nc1ccc(C2CC(CSc3nc(-c4ccccc4)c(-c4ccccc4)o3)OC(c3ccccc3)O2)cc1 (stereo unspecified),92*
CO[C@@H](CN(C)S(=O)(=O)c1ccc(C)cc1)[C@@H](C)CN(Cc1ccccc1Cl)[C@@H](C)CO,38
NC(=O)C1(N2CCCCC2)CCN(CC(=O)Nc2ccc(Cl)cc2)CC1,8
Cc1cc(C)c(C#N)c(SCC(=O)Nc2sc3c(c2C#N)CCC3)n1,6
O=C(CCCCC(=O)N/N=C/c1ccc(-c2cccc(Cl)c2)o1)NO,-1
CC1(OC(=O)/C=C/c2ccccc2)CC(O)C2C=COC(OC3OC(CO)C(O)C(O)C3O)C21 (stereo unspecified),12
COC(=O)c1ccccc1NC(=O)CSc1n[nH]c(-c2ccccc2Cl)n1,1
O=C1c2c(O)cc(O)cc2O[C@H](c2ccccc2)[C@H]1O,8
C[C@H](CO)N1C[C@H](C)[C@H](CN(C)Cc2ccc(C(=O)O)cc2)Oc2cc(/C=C/c3ccccc3)ccc2S1(=O)=O,52*
CCCCN(CCCC)c1ccc(/C=N/NC(=O)c2ccccc2O)cc1,19
Cc1cccc(C(=O)O)c1NC(=O)C(C)Oc1ccc(Cl)cc1Cl (stereo unspecified),4
COc1ccc([Si](C)(C)[C@@H]2[C@@H](CCO)O[C@]3(C(=O)N(C)c4ccccc43)[C@H]2C)cc1,12
SMILES,PRC2 inh
C[C@@H]1O[C@@H](O[C@@H]2[C@@H](O)[C@H](O[C@@H]3[C@@H](O)[C@@H](O)[C@H](O[C@H]4[C@H](OC(=O)[C@]56CCC(C)(C)C[C@H]5C5=CCC7[C@@]8(C)C[C@H](O)[C@H](O[C@@H]9O[C@H](C(=O)O)[C@@H](O)[C@H](O)[C@H]9O)[C@@](C)(CO)C8[C@H](O)C[C@@]7(C)[C@]5(C)C[C@H]6O)O[C@@H](CO)[C@@H]4O)O[C@H]3C)OC[C@H]2O)[C@H](O)[C@H](O)[C@H]1O (stereo partly specified),99*
O=C(/C=C/c1ccc(OCCCc2ccccc2)cc1)NO,-22
COc1ccccc1NC(=O)CNS(=O)(=O)c1ccc(C)cc1,7
Cc1ccc(-n2c(SCC(=O)Nc3c(Cl)cccc3Cl)nnc2-c2ccncc2)cc1,-4
CCCCCCCCCCC(C)(C)C(=O)Nc1c(OC)cc(OC)cc1OC,85*
Cc1ccc2c(CC(=O)NCc3ccco3)coc2c1C,-10
CCn1cc(C(C)NC(=S)Nc2ccc(OC)cc2OC)c(C)n1 (stereo unspecified),-2
COc1cc(Cl)c(C)cc1NC(=O)CN(C)S(=O)(=O)c1ccccc1,22
COc1ccc([N+](=O)[O-])cc1NC(=O)CN(c1ccc(C)cc1C)S(C)(=O)=O,-2

# Bioassay records: PubChem, Broad Institute
